Experimental findings from PubChem BioAssay (Tox21) are described below.

Results filed as inconclusive are left out. Some structures have more than one record in an assay (separate samples or runs), and their calls can disagree. Calls of active or inactive are those of the source. Unless noted, the call rests on the fitted dose curve; in most records, active means well fitted curve in the direction sought with a large enough effect in the repeat runs; inconclusive means weak or mixed curves; inactive means no such curve, though single readings can be large; an effect the other way counts as inactive or inconclusive.

The nature of experiment [1]: qHTS assay to identify small molecule antagonists of the androgen receptor (AR) signaling pathway using the MDA cell line in the presence of 0.5 nM R1881 - cell viability counter screen (AID 1259242). Further: nearly all actives have a fitted effect of over 45% in size. The method in brief:
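Viability of MDA-kb2 cells was multiplexed with the luciferase AR readout; after 16 hr with compounds and R1881 at 0.5 nM final, CellTiter-Fluor fluorescence was recorded.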
(Quantitative high-throughput screening tests each substance at several concentrations.)

Experiment [2] deals with Estrogen receptor (Homo sapiens) (UniProt P03372). In words: qHTS assay to identify small molecule antagonists of the estrogen receptor alpha (ER-alpha) signaling pathway using the BG1 cell line in the presence of 0.1 nM 17-beta-estradiol (AID 1259244). Further: nearly all actives have a fitted effect of over 50% in size. Further: potency means the concentration at half of the fitted maximal effect. The gist of the method: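 Estradiol at 0.1 nM (final) stimulates the endogenous ER-alpha of VM7Luc4E2 cells carrying an ERE-driven luciferase; compounds are co-incubated 22 h at 37C and luciferase output quantified by luminescence.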
Sequence of Estrogen receptor (Homo sapiens) (P03372 whole entry, looked up): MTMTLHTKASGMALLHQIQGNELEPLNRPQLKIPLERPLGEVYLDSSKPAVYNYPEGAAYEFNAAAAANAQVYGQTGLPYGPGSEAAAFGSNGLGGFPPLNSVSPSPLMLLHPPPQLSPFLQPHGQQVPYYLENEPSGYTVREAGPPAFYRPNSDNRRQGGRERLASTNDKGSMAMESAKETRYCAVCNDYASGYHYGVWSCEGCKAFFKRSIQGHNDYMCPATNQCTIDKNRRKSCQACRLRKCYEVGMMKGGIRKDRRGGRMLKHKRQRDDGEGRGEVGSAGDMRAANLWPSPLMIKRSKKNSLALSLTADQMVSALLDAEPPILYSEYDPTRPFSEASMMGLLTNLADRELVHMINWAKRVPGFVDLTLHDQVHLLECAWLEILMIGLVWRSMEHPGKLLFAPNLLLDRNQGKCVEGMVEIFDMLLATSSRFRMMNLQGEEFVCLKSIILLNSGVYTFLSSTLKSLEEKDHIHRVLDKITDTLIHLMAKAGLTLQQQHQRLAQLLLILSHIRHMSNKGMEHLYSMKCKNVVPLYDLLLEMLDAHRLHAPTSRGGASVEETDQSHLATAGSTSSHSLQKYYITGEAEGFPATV

Experiment [3] in a line: qHTS assay to identify small molecule HDAC inhibitors (AID 1259364).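 Further: wild-type HCT-116 cells with endogenous class I/II HDAC activity; top concentration of the series differs between compounds; nearly all actives have a fitted effect of over 45% in size.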 The method in brief:
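Read-out: luminescence of HDAC-Glo I/II reagent, 30 min RT, reflecting class I/II deacetylase activity in whole HCT-116 cells pre-exposed 2 h to DMSO-dissolved compounds.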

The nature of experiment [4]: qHTS assay to identify small molecule HDAC inhibitors - cell viability counter screen (AID 1259365). Further: nearly all actives have a fitted effect of over 50% in size. Further: potency means the concentration at half of the fitted maximal effect. On activity change, negative = cytotoxicity: series mostly up to about 92 µM. The method in brief:
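HCT-116 (wild type), 1,500 cells/well, overnight 37C/5% CO2; compound in DMSO 2hr; CellTiter-Glo 30min RT; luminescence read.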

Experiment [5] in a line: qHTS assay to identify small molecule agonists of the sonic hedgehog signaling (Shh) pathway - cell viability counter screen (AID 1259366). Further: nearly all actives have a fitted effect of over 50% in size. Further: potency means the concentration at half of the fitted maximal effect. The method in brief:
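CellTiter-Fluor fluorescence read-out, 1 hr at 37C, added after 23hr compound exposure. Cells: 3T3 Gli1-Luc, an NIH/3T3 clone with stably integrated Gli1-Luc reporter, plated 4hr before compound.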

Experiment [6] can be described thus: qHTS assay to identify small molecule antagonists of the sonic hedgehog signaling (Shh) pathway - cell viability counter screen (AID 1259367). Further: nearly all actives have a fitted effect of over 55% in size. Further: potency means the concentration at half of the fitted maximal effect. The gist of the method: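 Seed 3T3 Gli1-Luc cells at 2,000 per well; incubate 4 hr; add compound in DMSO, then conditioned medium; incubate at 37C with 5% CO2; add CellTiter-Fluor after 23 hr; read fluorescence 1 hr later.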

Experiment [7] in a line: qHTS assay to identify small molecule agonists of the sonic hedgehog signaling (Shh) pathway (AID 1259368; calls by dose curve;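 further: NIH/3T3-derived 3T3Gli1-Luc cells carrying a stable Gli1-driven firefly luciferase reporter; series mostly up to about 92 µM; nearly all actives have a fitted effect of over 15% in size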). The gist of the method:
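A Gli1 transcriptional response element controlled firefly luciferase in 3T3Gli1-Luc cells. Compounds and a positive control were added 4 hr after plating, and cells were incubated a further 24 hr at 37 C before luminescence detection.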

Experiment [8] can be described thus: qHTS assay to identify small molecule antagonists of the sonic hedgehog signaling (Shh) pathway (AID 1259369; calls by dose curve; further: nearly all actives have a fitted effect of over 45% in size; further: potency means the concentration at half of the fitted maximal effect). The method in brief: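 For antagonist detection, the reporter line received test compounds together with conditioned medium, incubated 24hr at 37 C, 5% CO2, then luminescence was recorded following 30min room-temperature luciferase reagent incubation.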
On the % scale 0 is the no-effect control and ±100 the full control effect.

As to `Cc1ccc(N)cc1C`, the Potency entry in experiment [1], in experiment [2], in experiment [3], in experiment [4], in experiment [5] and in experiment [6] was “inactive” throughout. Also, the Potency result in experiment [7] and in experiment [8] was “inactive” throughout.

Take `C[C@]12CC[C@H]3[C@@H](CCC4=CC(=O)CC[C@@H]43)[C@@H]1CC[C@@H]2OC(=O)CCC1CCCCC1`: the Potency entry in experiment [1], in experiment [2], in experiment [3], in experiment [4], in experiment [5] and in experiment [6] was “inactive” each time. Also, the Potency result in experiment [7] and in experiment [8] was “inactive” each time.

Take `CCOP(=O)(OCC)SCCSCC`: the Potency entry in experiment [1], in experiment [2], in experiment [3], in experiment [4], in experiment [5] and in experiment [6] was “inactive” each time. Also, the Potency entry in experiment [7] and in experiment [8] was “inactive” each time.

Turning to `O=C(NC(=O)c1c(F)cccc1F)Nc1cc(Cl)c(Oc2ncc(C(F)(F)F)cc2Cl)c(Cl)c1`, the Potency result in experiment [1], in experiment [3], in experiment [4], in experiment [5], in experiment [6] and in experiment [7] was “inactive” in each case. Besides, the Potency in experiment [2] is 29.3 µM (active); in experiment [8], 23.3 µM (active).

As to `Cl/C=C\C[N+]12CN3CN(CN(C3)C1)C2`, the Potency result in experiment [1], in experiment [2], in experiment [3], in experiment [4], in experiment [5] and in experiment [6] was “inactive” throughout. Also, the Potency result in experiment [7] and in experiment [8] was “inactive” each time.

Turning to `O=C(O)C(F)(F)C(F)(F)C(F)(F)C(F)(F)C(F)(F)C(F)(F)C(F)(F)C(F)(F)C(F)(F)F`, the Potency result in experiment [1], in experiment [2], in experiment [3], in experiment [4], in experiment [5] and in experiment [6] was “inactive” each time. In addition, the Potency entry in experiment [7] is “inactive”.

`Cc1c(F)c(F)c(COC(=O)C2C(/C=C(\Cl)C(F)(F)F)C2(C)C)c(F)c1F` (stereo not given): the Potency entry in experiment [1], in experiment [2], in experiment [3], in experiment [4], in experiment [5] and in experiment [6] was “inactive” in each case. Besides, the Potency entry in experiment [7] is “inactive”.

Take `O=C(NCc1cccnc1)Nc1ccc([N+](=O)[O-])cc1`: the Potency entry in experiment [1], in experiment [2], in experiment [3], in experiment [4], in experiment [5] and in experiment [6] was “inactive” throughout. In addition, the Potency entry in experiment [7] and in experiment [8] was “inactive” throughout.

As for `CCCCCCC#N`, the Potency entry in experiment [1], in experiment [2], in experiment [3], in experiment [4], in experiment [5] and in experiment [6] was “inactive” in each case. For the same compound, the Potency result in experiment [7] and in experiment [8] was “inactive” throughout.

With `CN(N=O)c1ccc([N+](=O)[O-])cc1`, the Potency entry in experiment [1], in experiment [2], in experiment [3], in experiment [4], in experiment [5] and in experiment [6] was “inactive” in each case. For the same compound, the Potency entry in experiment [7] and in experiment [8] was “inactive” in each case.

Regarding `N#Cc1ccc(Cl)cc1`, the Potency result in experiment [1], in experiment [2], in experiment [3], in experiment [4], in experiment [5] and in experiment [6] was “inactive” in each case. The Potency result in experiment [7] and in experiment [8] was “inactive” in each case.

As for `CC1(C)[C@H](C=C(Cl)Cl)[C@@H]1C(=O)O[C@@H](C#N)c1cccc(Oc2ccccc2)c1`, the Potency entry in experiment [1], in experiment [2], in experiment [3], in experiment [4], in experiment [5] and in experiment [6] was “inactive” each time. Further, the Potency entry in experiment [7] and in experiment [8] was “inactive” throughout.

For the compound `Nc1nc(=S)[nH][nH]1`, the Potency result in experiment [1], in experiment [2], in experiment [3], in experiment [4], in experiment [5] and in experiment [6] was “inactive” throughout. The Potency entry in experiment [7] and in experiment [8] was “inactive” throughout.

On to `CC(C)=CCOc1c2occc2cc2ccc(=O)oc12`, for which the Potency result in experiment [1], in experiment [2], in experiment [3], in experiment [4], in experiment [5] and in experiment [6] was “inactive” each time. Moreover, in experiment [7], the Potency entry was “inactive”.

Regarding `O=C(NC(=O)c1c(F)cccc1F)Nc1ccc(OC(F)(F)C(F)OC(F)(F)F)c(Cl)c1` (stereo not given), the Potency entry in experiment [1], in experiment [2], in experiment [3], in experiment [4], in experiment [5] and in experiment [6] was “inactive” in each case. Further, the Potency entry in experiment [8] was “inactive”.

Take `CCOP(=S)(OCC)Oc1cc(Cl)c(Br)cc1Cl`: the Potency entry in experiment [1], in experiment [2], in experiment [3], in experiment [4], in experiment [5] and in experiment [6] was “inactive” throughout. Moreover, the Potency result in experiment [7] and in experiment [8] was “inactive” throughout.

For the compound `Brc1ccccc1`, the Potency result in experiment [1], in experiment [2], in experiment [3], in experiment [4], in experiment [5] and in experiment [6] was “inactive” throughout. In addition, the Potency entry in experiment [8] was “inactive”.

For the compound `CCOP(=S)(OCC)Oc1nc(Cl)c(Cl)cc1Cl`, the Potency result in experiment [1], in experiment [2], in experiment [3], in experiment [7] and in experiment [8] was “inactive” in each case. Moreover, the Potency in experiment [4] was 48.7 µM (active) and inactive; in experiment [5], 43.4 µM (active) and inactive; in experiment [6], 68.7 µM (active) and inactive.

Take `CC(Cl)Cl`: the Potency result in experiment [1], in experiment [2], in experiment [3], in experiment [4], in experiment [5] and in experiment [7] was “inactive” each time.

Consider `O=C(C(Cl)(Cl)Cl)C(Cl)(Cl)Cl`, for which the Potency entry in experiment [1], in experiment [2], in experiment [3], in experiment [4], in experiment [5] and in experiment [6] was “inactive” each time. The Potency result in experiment [7] and in experiment [8] was “inactive” in each case.

In the case of `O=NN1CCNCC1`, the Potency entry in experiment [1], in experiment [2], in experiment [3], in experiment [4], in experiment [5] and in experiment [6] was “inactive” each time. In experiment [8], the Potency entry was “inactive”.

Take `C=CC(C)=O`: the Potency entry in experiment [1], in experiment [2], in experiment [3], in experiment [4], in experiment [5] and in experiment [6] was “inactive” each time. Also, the Potency entry in experiment [7] and in experiment [8] was “inactive” throughout.

In the case of `COP(=S)(Oc1cc(Cl)c(Br)cc1Cl)c1ccccc1` (stereo not given), the Potency entry in experiment [1], in experiment [2], in experiment [3], in experiment [4], in experiment [5] and in experiment [6] was “inactive” each time. For the same compound, the Potency result in experiment [8] is “inactive”.

Consider `CO[C@@H]1[C@H](OC(=O)NC(=O)CCl)CC[C@]2(CO2)[C@H]1[C@@]1(C)O[C@@H]1CC=C(C)C`, for which the viability change, negative = cytotoxic in experiment [1] was -0.0338% [at 19 µM] (inactive); in experiment [5] it was -8.47% [at 19 µM] (inactive); in experiment [6] it was -7.4% [at 19 µM] (inactive). The results for the activity change, negative = inhibition in experiment [2], in experiment [3] and in experiment [8] were -0.212% [at 19 µM] (inactive), -1.01% [at 19 µM] (inactive) and -6.49% [at 19 µM] (inactive), respectively. Also, the activity change, negative = cytotoxicity in experiment [4] is 12.9% [at 19 µM] (inactive). Also, the activity change in experiment [7] was -3.77% [at 18.9 µM, stronger effect = higher value] (inactive).

Consider `CCCCCCCCCCOC(=O)c1ccccc1C(=O)OCCCCCCCCCC`, for which the Potency result in experiment [1], in experiment [2], in experiment [3], in experiment [4], in experiment [5] and in experiment [6] was “inactive” each time. In addition, the Potency result in experiment [7] and in experiment [8] was “inactive” throughout.

On to `c1ccoc1`, for which the Potency result in experiment [1], in experiment [2], in experiment [3], in experiment [4], in experiment [5] and in experiment [6] was “inactive” in each case. Also, the Potency entry in experiment [7] and in experiment [8] was “inactive” in each case.

`CCCN(CCCl)c1c([N+](=O)[O-])cc(C(F)(F)F)cc1[N+](=O)[O-]`: the Potency result in experiment [1], in experiment [2], in experiment [3], in experiment [4], in experiment [5] and in experiment [6] was “inactive” throughout. Also, the Potency result in experiment [7] and in experiment [8] was “inactive” in each case.

For `CCCN(CC1CC1)c1c([N+](=O)[O-])cc(C(F)(F)F)cc1[N+](=O)[O-]`, the Potency entry in experiment [1], in experiment [2], in experiment [3], in experiment [4], in experiment [5] and in experiment [6] was “inactive” in each case. For the same compound, the Potency result in experiment [7] and in experiment [8] was “inactive” each time.
